PubChem BioAssay (NCI)
The panel holds about 83,000 compounds, 20% with a hit somewhere; the sample as a whole holds those more often.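 Growth was measured after 48 h exposure to one concentration of compound in 96-well plates. Values under 10 count as active.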 Values without a mark were called inactive. Active and inactive are the calls of the source.

How the values were obtained:
Assay in all cases: NCI-60 one-dose screen, 48 h (100 = growth as untreated, 0 = no growth, -100 = all killed)
Conditions in all cases: 10 µM unless noted
HCT-15 colon = tested on: HCT-15 colon
HT29 colon = tested on: HT29 colon
SNB-75 CNS = tested on: SNB-75 CNS
SNB-19 CNS = tested on: SNB-19 CNS
U251 CNS = tested on: U251 CNS
PC-3 prostate = tested on: PC-3 prostate
SK-MEL-5 melanoma = tested on: SK-MEL-5 melanoma
UACC-62 melanoma = tested on: UACC-62 melanoma
LOX IMVI melanoma = tested on: LOX IMVI melanoma
SK-MEL-28 melanoma = tested on: SK-MEL-28 melanoma
SK-MEL-2 melanoma = tested on: SK-MEL-2 melanoma
EKVX NSCLC = tested on: EKVX NSCLC
SN12C renal = tested on: SN12C renal
UO-31 renal = tested on: UO-31 renal
TK-10 renal = tested on: TK-10 renal
ACHN renal = tested on: ACHN renal
CAKI-1 renal = tested on: CAKI-1 renal
A498 renal = tested on: A498 renal
CCRF-CEM leukemia = tested on: CCRF-CEM leukemia
MOLT-4 leukemia = tested on: MOLT-4 leukemia

| Structure (SMILES) | growth (HCT-15 colon) [%] | growth (HT29 colon) | growth (SNB-75 CNS) [%] | growth (SNB-19 CNS) [%] | growth (U251 CNS) | growth (PC-3 prostate) [%] | growth (SK-MEL-5 melanoma) [%] | growth (UACC-62 melanoma) [%] | growth (LOX IMVI melanoma) | growth (SK-MEL-28 melanoma) [%] | growth (SK-MEL-2 melanoma) | growth (EKVX NSCLC) [%] | growth (SN12C renal) [%] | growth (UO-31 renal) [%] | growth (TK-10 renal) [%] | growth (ACHN renal) [%] | growth (CAKI-1 renal) | growth (A498 renal) [%] | growth (CCRF-CEM leukemia) | growth (MOLT-4 leukemia) |
| --- | --- | --- | --- | --- | --- | --- | --- | --- | --- | --- | --- | --- | --- | --- | --- | --- | --- | --- | --- | --- |
| COc1cc(/C=C\c2cc(/C=C\c3ccc(O)c(OC)c3)n(C(=O)Nc3ccc(C(F)(F)F)cc3)n2)ccc1O | 25.5 | 3.5% (active) | 71.8 | 48.7 | 9.71% (active) | 38 | 35.4 | 31.1 | 9.11% (active) | 58 | 84.5% | 61.3 | 36.9 | 42.9 | 77.7 | 65.8 | 55% | 108 | 3.42% (active) | 11.1% |
| OCCN(CCO)c1ccc2ccccc2c1 | 98.4 | 94.3% | 88.1 | 104 | 104% | 83.2 | 100 | 91.4 | 91.4% | 108 | 87.3% | 102 | 94.2 | 65 | 97.6 | 106 | 97.3% | 110 | 109% | 98.8% |
| C/C(=N\Nc1ccc([N+](=O)[O-])cn1)c1ccc(N)cc1 | 95.1 | 101% | 94.4 | 95.9 | 95.7% | 94.1 | 101 | 99.1 | 100% | 113 | 100% | 109 | 94.8 | 87.7 | 105 | 97.8 | 101% | 82.4 | 96.3% | -11.7% (active) |
| Nc1ncnc2c1N=C(c1ccc3c(c1)OCO3)CC(c1ccc(Cl)cc1)N2 (stereo not given) | 63.6 | 69.8% | 48.5 | 67.8 | 74% | 62.6 | 78 | 60.3 | 76.2% | 88.5 | 58.1% | 71.1 | 93.3 | 55.8 | 99.7 | 77.8 | 74% | 87 | -33.1% (active) | 69.4% |
| COc1ccc2nc(C)cc(Sc3nc4ccccc4s3)c2c1 | 29.2 | 26.2% | 46.4 | 62 | 39.6% | 52.9 | 35.2 | 47.3 | 29.4% | 62.7 | -99.6% (active) | 42.1 | 40.5 | 16.7 | 61.4 | 33.7 | -41.8% (active) | 40.7 | 7.21% (active) | -21.2% (active) |
| CC(=O)c1ccc(Br)c([N+](=O)[O-])c1 | 104 | 98% | 92.7 | 98.7 | 104% | 104 | 99.9 | 111 | 90% | 118 | 102% | 104 | 104 | 90.7 | 91.5 | 111 | -7.58% (active) | 76.9 | 98.1% | 96.8% |
| CC1OC(n2c3ccccc3c3c4c(c5c6ccccc6[nH]c5c32)C(=O)N(CCN[C@H]2CCC[C@@H]2N)C4=O)CC(O)C1O (stereo not given in full) | 82.6 | 12.9% | 24.1 | 17 | 14.5% | 16.8 | 23.7 | 42.1 | 20.3% | 68.6 | 74.5% | 45.9 | 17.9 | 66.8 | 52.8 | 45.6 | 85.7% | 77.9 | 27.1% | 7.62% (active) |
